Laboratory results as given in the supplement of paper PMC10849652.
About 7,900 targets were measured; listed, in parts, are those with a hit and a random draw of the rest. About 0.6% of all pairs of compound and target were hits. Unmarked numbers belong to inactive results.

The targets below were run with CN1CCc2c(c3ccccc3n2Cc2ccc(C(=O)NO)cc2)C1 [Tubastatin A] (assay: log2 fold change, soluble protein after heating vs DMSO (PISA); higher = thermal stabilisation; K562 cells, 10 uM, 30 min; active = over 0.2 and 3.5 SD of the protein, either way, in both replicates (recomputed)).
Summary of the method: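 K562 cells (2×10^6 cells/mL) were treated with 10 μM compound for 30 min, and aliquots were heated for 3 min over 48°C-58°C. Pooled aliquots were extracted in PBS with 0.5% NP-40 at 4°C, and the supernatant after 21,000xg for 90 min was measured by TMTpro 16plex LC-MS/MS with channel sums equalised. Reported thermal stability, relative to control samples and from duplicates, is a log2 fold change.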

UniProt Q5TA31, sequence (Q5TA31 whole entry, looked up): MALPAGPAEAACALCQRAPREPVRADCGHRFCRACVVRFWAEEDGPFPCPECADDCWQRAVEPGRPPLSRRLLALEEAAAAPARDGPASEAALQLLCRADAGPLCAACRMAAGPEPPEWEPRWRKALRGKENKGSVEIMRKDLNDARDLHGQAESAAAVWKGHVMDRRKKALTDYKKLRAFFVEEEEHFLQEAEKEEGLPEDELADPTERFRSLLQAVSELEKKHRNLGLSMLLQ
UniProt O43819, sequence (O43819 whole entry, looked up): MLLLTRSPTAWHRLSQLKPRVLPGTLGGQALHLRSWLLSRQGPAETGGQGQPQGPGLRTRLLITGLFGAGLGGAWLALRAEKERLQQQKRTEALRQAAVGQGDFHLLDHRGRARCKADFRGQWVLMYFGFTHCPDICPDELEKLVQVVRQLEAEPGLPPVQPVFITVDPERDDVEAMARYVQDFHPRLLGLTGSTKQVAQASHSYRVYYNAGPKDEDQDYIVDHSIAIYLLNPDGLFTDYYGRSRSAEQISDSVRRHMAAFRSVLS
UniProt Q8N122, sequence (Q8N122 whole entry, looked up): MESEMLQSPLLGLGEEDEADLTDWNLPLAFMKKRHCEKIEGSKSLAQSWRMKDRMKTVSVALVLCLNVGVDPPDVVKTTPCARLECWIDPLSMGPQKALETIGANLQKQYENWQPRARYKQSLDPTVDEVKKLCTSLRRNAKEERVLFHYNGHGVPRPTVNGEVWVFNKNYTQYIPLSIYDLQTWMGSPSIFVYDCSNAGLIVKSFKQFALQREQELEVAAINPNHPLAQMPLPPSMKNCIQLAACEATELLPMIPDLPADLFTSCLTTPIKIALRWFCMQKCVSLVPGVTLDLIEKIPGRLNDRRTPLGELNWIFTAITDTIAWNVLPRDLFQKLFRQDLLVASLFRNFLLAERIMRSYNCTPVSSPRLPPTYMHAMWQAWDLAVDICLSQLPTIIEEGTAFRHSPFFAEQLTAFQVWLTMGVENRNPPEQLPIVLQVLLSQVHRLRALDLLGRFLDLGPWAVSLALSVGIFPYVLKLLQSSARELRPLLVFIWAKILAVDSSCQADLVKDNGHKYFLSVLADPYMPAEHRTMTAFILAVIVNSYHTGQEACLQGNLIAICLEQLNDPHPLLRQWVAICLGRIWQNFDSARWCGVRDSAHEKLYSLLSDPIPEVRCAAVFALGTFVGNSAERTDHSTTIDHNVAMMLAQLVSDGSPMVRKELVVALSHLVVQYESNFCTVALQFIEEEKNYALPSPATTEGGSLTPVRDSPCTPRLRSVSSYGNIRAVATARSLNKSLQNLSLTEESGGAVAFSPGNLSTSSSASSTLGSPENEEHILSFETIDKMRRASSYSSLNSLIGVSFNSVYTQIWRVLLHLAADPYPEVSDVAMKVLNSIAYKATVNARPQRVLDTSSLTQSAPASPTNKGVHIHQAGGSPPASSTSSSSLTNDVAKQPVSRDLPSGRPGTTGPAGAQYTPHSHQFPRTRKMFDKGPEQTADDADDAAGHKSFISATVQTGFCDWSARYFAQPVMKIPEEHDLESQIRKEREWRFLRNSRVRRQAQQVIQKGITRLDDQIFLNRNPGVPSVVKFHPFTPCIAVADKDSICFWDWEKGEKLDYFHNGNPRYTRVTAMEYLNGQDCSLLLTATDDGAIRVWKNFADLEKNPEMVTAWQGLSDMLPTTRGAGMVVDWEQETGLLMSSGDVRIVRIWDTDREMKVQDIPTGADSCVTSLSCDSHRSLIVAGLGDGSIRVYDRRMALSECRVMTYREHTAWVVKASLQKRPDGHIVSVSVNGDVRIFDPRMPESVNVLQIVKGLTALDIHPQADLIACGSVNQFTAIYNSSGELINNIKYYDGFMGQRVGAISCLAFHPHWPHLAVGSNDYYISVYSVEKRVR
UniProt Q15418, sequence (Q15418 whole entry, looked up): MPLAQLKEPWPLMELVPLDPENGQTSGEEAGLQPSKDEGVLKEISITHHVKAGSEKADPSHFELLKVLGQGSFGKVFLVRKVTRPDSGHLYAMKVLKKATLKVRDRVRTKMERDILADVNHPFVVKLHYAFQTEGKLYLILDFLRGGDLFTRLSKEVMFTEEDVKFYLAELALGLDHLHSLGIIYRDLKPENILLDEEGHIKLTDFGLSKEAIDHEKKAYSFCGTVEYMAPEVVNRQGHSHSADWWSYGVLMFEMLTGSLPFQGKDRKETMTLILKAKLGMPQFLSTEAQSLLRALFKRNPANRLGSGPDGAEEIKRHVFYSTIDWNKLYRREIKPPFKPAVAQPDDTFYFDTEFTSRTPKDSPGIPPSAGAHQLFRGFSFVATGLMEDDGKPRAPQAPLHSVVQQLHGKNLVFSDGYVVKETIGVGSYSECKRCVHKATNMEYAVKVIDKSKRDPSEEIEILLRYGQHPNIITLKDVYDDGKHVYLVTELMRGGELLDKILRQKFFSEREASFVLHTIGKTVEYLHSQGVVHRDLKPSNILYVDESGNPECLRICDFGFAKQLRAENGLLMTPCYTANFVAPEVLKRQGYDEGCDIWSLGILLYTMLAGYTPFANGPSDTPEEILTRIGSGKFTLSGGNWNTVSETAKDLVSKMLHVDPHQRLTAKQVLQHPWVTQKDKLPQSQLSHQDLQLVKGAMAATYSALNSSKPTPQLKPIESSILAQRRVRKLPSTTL
UniProt Q15758, sequence (Q15758 whole entry, looked up): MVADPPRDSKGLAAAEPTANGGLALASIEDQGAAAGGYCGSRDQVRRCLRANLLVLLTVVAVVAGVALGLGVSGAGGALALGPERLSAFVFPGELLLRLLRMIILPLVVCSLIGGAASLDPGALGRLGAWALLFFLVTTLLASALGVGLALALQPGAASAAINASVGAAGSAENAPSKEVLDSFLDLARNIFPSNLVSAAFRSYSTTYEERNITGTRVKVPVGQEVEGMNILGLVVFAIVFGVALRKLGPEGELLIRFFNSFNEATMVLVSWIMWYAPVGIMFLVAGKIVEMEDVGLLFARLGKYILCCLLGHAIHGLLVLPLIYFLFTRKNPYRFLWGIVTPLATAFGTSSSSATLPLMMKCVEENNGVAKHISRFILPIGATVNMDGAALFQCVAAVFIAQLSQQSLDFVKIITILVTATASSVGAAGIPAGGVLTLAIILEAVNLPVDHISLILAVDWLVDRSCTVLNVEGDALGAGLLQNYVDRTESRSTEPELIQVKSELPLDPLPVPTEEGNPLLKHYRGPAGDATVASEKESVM
UniProt Q9NW64, sequence (Q9NW64 whole entry, looked up): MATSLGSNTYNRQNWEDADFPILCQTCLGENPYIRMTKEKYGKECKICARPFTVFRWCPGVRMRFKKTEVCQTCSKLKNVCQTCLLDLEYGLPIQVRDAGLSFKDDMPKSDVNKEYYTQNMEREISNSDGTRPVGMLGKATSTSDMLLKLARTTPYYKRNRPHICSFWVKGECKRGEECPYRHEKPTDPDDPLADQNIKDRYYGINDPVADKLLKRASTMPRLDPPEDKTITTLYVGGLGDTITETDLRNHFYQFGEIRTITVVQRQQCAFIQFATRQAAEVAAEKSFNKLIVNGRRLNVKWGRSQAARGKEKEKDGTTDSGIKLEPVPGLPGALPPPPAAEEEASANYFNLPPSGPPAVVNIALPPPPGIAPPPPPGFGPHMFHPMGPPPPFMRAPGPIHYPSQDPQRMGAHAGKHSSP
UniProt P40938, sequence (P40938 whole entry, looked up): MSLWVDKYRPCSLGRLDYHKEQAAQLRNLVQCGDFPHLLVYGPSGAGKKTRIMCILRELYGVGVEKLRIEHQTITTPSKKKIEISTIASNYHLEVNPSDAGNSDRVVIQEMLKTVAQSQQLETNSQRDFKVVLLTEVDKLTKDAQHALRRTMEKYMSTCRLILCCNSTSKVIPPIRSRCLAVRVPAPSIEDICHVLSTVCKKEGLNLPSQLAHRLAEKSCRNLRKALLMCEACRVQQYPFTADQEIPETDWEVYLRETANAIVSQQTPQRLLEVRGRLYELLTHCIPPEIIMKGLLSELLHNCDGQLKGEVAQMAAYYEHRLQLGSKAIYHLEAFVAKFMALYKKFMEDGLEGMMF
UniProt O43818, sequence (O43818 whole entry, looked up): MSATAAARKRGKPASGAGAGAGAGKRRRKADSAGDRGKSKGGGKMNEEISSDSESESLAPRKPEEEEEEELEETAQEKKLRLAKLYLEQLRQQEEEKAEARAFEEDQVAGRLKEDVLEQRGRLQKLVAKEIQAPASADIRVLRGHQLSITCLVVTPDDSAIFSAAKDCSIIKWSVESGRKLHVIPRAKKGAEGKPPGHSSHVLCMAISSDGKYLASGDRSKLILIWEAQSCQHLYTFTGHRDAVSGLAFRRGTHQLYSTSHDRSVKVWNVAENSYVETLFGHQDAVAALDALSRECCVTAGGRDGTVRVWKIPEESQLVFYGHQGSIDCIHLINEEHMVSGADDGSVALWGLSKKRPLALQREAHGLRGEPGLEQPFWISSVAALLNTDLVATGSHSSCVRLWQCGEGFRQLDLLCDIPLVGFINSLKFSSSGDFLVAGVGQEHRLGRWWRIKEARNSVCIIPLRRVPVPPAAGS
UniProt Q9UBS8, sequence (Q9UBS8 whole entry, looked up): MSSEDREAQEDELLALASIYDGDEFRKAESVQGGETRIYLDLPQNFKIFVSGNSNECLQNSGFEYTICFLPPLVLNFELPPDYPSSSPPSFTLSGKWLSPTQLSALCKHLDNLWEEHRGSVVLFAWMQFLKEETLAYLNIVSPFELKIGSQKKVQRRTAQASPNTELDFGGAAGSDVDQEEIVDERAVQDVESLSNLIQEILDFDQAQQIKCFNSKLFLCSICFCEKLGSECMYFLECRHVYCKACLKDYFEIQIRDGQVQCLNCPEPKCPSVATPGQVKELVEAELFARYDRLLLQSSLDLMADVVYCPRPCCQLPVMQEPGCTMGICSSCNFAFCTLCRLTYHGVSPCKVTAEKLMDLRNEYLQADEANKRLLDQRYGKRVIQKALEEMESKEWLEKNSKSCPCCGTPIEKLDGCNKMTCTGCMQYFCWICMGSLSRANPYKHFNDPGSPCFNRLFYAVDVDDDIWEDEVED
UniProt O95059, sequence (O95059 whole entry, looked up): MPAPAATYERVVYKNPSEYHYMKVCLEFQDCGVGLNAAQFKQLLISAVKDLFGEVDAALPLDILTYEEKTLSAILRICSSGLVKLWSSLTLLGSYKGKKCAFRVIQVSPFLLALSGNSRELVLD

| Target | log2 fold change |
| --- | --- |
| SCAF11 (UniProt Q99590) | -0.052 |
| SASH1 (UniProt O94885) | 0.04 |
| RRP9 (UniProt O43818) | 0 |
| SLC1A5 (UniProt Q15758) | -0.023 |
| RRP12 (UniProt Q5JTH9) | 0.125 |
| RSRC2 (UniProt Q7L4I2) | -0.055 |
| RBM17 (UniProt Q96I25) | 0.065 |
| RAB8B (UniProt Q92930) | -0.054 |
| RPP14 (UniProt O95059) | 0.059 |
| RNASEH2A (UniProt O75792) | 0.033 |
| RNF187 (UniProt Q5TA31) | 0.196 |
| SCO2 (UniProt O43819) | 0.016 |
| RPL31 (UniProt P62899) | 0.147 |
| RSRC1 (UniProt Q96IZ7) | 0.018 |
| RNF14 (UniProt Q9UBS8) | -0.014 |
| SCAF8 isoform 2 (UniProt Q9UPN6) | 0.006 |
| RBM4 (UniProt Q9BWF3) | 0.017 |

| Target | log2 fold change |
| --- | --- |
| RPRD1B (UniProt Q9NQG5) | -0.039 |
| RNF2 (UniProt Q99496) | 0.111 |
| RPTOR (UniProt Q8N122) | 0.027 |
| SLC12A5 (UniProt Q9H2X9) | -0.072 |
| RPS6KA1 isoform 2 (UniProt Q15418) | 0.005 |
| RCN3 (UniProt Q96D15) | 0.153 |
| RRP36 (UniProt Q96EU6) | 0.17 |
| RTN4IP1 (UniProt Q8WWV3) | 0.611 (active) |
| RPS4X (UniProt P62701) | 0.123 |
| RECQL (UniProt P46063) | 0.021 |
| RPS27A (UniProt P62979) | -0.013 |
| RAC3 (UniProt P60763) | -0.081 |
| SART3, A0A499FI31 | 0.035 |
| RAC1 (UniProt P63000) | 0.057 |
| RBM22 (UniProt Q9NW64) | -0.065 |
| RFC3 (UniProt P40938) | 0.023 |
